According to PubChem BioAssay (EPA / NIEHS):
Calls of active or inactive are those of the source. Rule for the calls: active = hit-call score of the fitted dose curve at least 0.9, where 1 is the maximum; inactive = score below 0.9.

Tests used:
Conditions in all cases: mRNA level, 48 h; actives raise or lower the signal
[1] = read-out: matrix metalloproteinase-10 (MMP10), MMP10 (gene 4319); experiment: LTEA_HepaRG_MMP10: Life Technologies and Expression Analysis (LTEA) Assay for matrix metalloproteinase-10 (MMP10) using HepaRG (AID 2283517)
Procedure, shortened: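 Transcript levels come from Fluidigm qRT-PCR normalized to three housekeeping genes, with curves fitted bidirectionally against 0.5% DMSO. Human HepaRG cells were dosed for 48 hours at concentrations up to 100 uM.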

MYC, MYC (gene 4609) = experiment: LTEA_HepaRG_MYC: Life Technologies and Expression Analysis (LTEA) Assay for MYC using HepaRG (AID 2283518)
Procedure, shortened: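 qRT-PCR read-out of MYC transcript (Fluidigm TaqMan, housekeeping-normalized) after 48 h chemical exposure of HepaRG cells; eight concentrations, top 100 uM, half-log steps. Bidirectional curve fitting against 0.5% DMSO vehicle baseline.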

[2] = read-out: matrix metalloproteinase-3 (MMP3), MMP3 (gene 4314); experiment: LTEA_HepaRG_MMP3: Life Technologies and Expression Analysis (LTEA) Assay for matrix metalloproteinase-3 (MMP3) using HepaRG (AID 2283519)
Procedure, shortened: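 qRT-PCR read-out of MMP3 mRNA (normalised to three housekeeping genes) in HepaRG liver cells after 48 h chemical exposure; 8-point half-log series, top 100 uM, 0.5% DMSO vehicle. Bidirectional curve fitting against DMSO baseline.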

[3] = read-out: Paternally Expressed 10 (PEG10), PEG10 (gene 23089); experiment: LTEA_HepaRG_PEG10: Life Technologies and Expression Analysis (LTEA) Assay for Paternally Expressed 10 (PEG10) using HepaRG (AID 2283520);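 for AC50: differentiated HepaRG human liver cells in serum-free induction medium with 0.5% DMSO; PEG10 transcript by qRT-PCR normalised to ACTB GAPDH and POLR2A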
Procedure, shortened: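 PEG10 transcript measured by Fluidigm qRT-PCR, normalized to three housekeeping genes, in HepaRG cells treated 48 h (highest 100 uM, half-log steps, 0.5% DMSO vehicle). Cells plated 48 h before switching to serum-free induction medium.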

[4] = read-out: Protein phosphatase 2A (PPP2R4), PTPA (gene 5524); experiment: LTEA_HepaRG_PPP2R4: Life Technologies and Expression Analysis (LTEA) Assay for Protein phosphatase 2A (PPP2R4) using HepaRG (AID 2283522)
Procedure, shortened: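 Expression was quantified by Fluidigm qRT-PCR normalised to three housekeeping genes after 48 h treatment. Human HepaRG cells received an 8-point series from 100 µM downward by half-logs, in duplicate with 0.5% DMSO vehicle and 1 mM phenobarbital as induction control.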

[5] = read-out: Phosphatase and tensin (PTEN), PTEN (gene 5728); experiment: LTEA_HepaRG_PTEN: Life Technologies and Expression Analysis (LTEA) Assay for Phosphatase and tensin (PTEN) using HepaRG (AID 2283523)
Procedure, shortened: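 HepaRG, 48 h exposure, 8-pt half-log series from 100 uM top, 0.5% DMSO vehicle, duplicates. Readout: Fluidigm qRT-PCR of PTEN transcript; housekeeping normalization (ACTB, GAPDH, POLR2A). Gain or loss fitted relative to DMSO baseline.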

[6] = read-out: solute carrier (SLC22A1), SLC22A1 (gene 6580); experiment: LTEA_HepaRG_SLC22A1: Life Technologies and Expression Analysis (LTEA) Assay for solute carrier (SLC22A1) using HepaRG (AID 2283524);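 for AC50: differentiated human HepaRG liver cells in serum-free induction medium; TaqMan qRT-PCR normalized to ACTB GAPDH and POLR2A housekeeping genes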
Procedure, shortened: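 qRT-PCR readout (TaqMan, Fluidigm arrays) of SLC22A1 transcript, normalized to three housekeeping genes; bidirectional curve fit relative to 0.5% DMSO vehicle. Differentiated human HepaRG cells, 48 h chemical exposure, top concentration 100 uM, half-log steps, eight points.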

[7] = read-out: Pyruvate Dehydrogenase Kinase 4 (PDK4), PDK4 (gene 5166); experiment: LTEA_HepaRG_PDK4: Life Technologies and Expression Analysis (LTEA) Assay for Pyruvate Dehydrogenase Kinase 4 (PDK4) using HepaRG (AID 2283525)
Procedure, shortened: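 HepaRG (human liver line), 48 h chemical exposure, 8-pt half-log CRC top 100 uM, 0.5% DMSO vehicle, duplicates. Readout: TaqMan qRT-PCR of PDK4 mRNA, housekeeping-normalized; gain/loss fit relative to DMSO baseline.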

[8] = read-out: MicroRNA 122 (MIR122), gene 406906; experiment: LTEA_HepaRG_MIR122: Life Technologies and Expression Analysis (LTEA) Assay for MicroRNA 122 (MIR122) using HepaRG (AID 2283516); note: the transcript read is the microRNA miR-122
Procedure, shortened: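 Expression measured by microfluidic qRT-PCR with three housekeeping genes for normalisation, after 48 h treatment of HepaRG cultures. Eight concentrations (top 100 uM, half-log steps, 0.5% DMSO vehicle) in duplicate; gain or loss fitted relative to vehicle.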

[9] = read-out: Nuclear factor NF-kappa-B p105 subunit (Homo sapiens) (UniProt P19838); experiment: LTEA_HepaRG_NFKB1: Life Technologies and Expression Analysis (LTEA) Assay for Nuclear Factor Kappa B Subunit 1 (NFKB1) using HepaRG (AID 2283521)
Procedure, shortened: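 Human HepaRG cells receive eight half-log concentrations, highest 100 uM, for 48 h. NFKB1 expression is then quantified by qRT-PCR and analysed for up- or down-regulation relative to 0.5% DMSO vehicle.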

Measured: AC50

Chain of Nuclear factor NF-kappa-B p105 subunit (Homo sapiens) (P19838 whole entry, looked up): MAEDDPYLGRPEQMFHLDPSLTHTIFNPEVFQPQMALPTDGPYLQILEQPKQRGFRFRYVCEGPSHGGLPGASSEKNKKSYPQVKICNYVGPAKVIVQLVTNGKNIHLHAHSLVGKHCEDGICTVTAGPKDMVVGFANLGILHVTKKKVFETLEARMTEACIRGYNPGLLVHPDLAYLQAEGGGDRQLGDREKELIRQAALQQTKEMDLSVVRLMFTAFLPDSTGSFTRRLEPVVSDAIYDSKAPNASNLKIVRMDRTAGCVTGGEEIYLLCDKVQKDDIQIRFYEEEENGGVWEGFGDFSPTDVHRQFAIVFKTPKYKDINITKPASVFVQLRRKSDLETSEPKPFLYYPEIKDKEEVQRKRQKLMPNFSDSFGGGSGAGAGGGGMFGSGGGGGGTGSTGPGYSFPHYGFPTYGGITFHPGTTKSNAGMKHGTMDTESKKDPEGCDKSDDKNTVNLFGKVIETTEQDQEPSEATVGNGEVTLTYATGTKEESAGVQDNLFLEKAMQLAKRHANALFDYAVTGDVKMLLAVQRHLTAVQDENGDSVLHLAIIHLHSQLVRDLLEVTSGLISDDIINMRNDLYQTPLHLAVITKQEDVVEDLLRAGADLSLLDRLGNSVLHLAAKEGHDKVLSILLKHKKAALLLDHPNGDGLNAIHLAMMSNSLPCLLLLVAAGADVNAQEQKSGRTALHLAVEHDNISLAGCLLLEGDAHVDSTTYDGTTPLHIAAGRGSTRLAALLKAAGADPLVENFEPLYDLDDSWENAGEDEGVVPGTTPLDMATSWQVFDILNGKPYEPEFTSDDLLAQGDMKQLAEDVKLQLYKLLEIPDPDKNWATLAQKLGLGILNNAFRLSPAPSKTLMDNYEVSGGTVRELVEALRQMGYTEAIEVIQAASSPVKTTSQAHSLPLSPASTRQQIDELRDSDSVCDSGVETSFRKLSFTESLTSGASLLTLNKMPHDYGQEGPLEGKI

CCCOC(=O)c1cc(O)c(O)c(O)c1
inactive: [1] | MYC, MYC (gene 4609) | [2] | [3] | [4] | [5] | [6]
active: [7] 31.4 µM

C[C@]12CC[C@@H]3c4ccc(O)cc4CC[C@H]3[C@@H]1CC[C@H]2O
inactive: [8] | [1] | MYC, MYC (gene 4609) | [2] | [4] | [5] | [7]
active: [3] 50 µM | [6] 71.1 µM

O=C1O[C@H]([C@@H](O)CO)C(O)=C1O
inactive: [8] | [1] | MYC, MYC (gene 4609) | [2] | [3] | [4] | [5] | [6] | [7]

CC/C(=C(/CC)c1ccc(O)cc1)c1ccc(O)cc1
inactive: [8] | MYC, MYC (gene 4609) | [2]
active: [1] 86.9 µM | [3] 67.1 µM | [4] 85.4 µM | [5] 93.8 µM | [6] 75.7 µM | [7] 80.1 µM

Cc1ncc(CO)c(CO)c1O
inactive: [8] | [1] | MYC, MYC (gene 4609) | [2] | [3] | [4] | [5] | [6] | [7]

CN(C)c1ccc(C(=C2C=CC(=[N+](C)C)C=C2)c2ccc(N(C)C)cc2)cc1
active: [8] 6.78 µM | [1] 8.54 µM | MYC, MYC (gene 4609) 12 µM | [2] 9.34 µM | [3] 6.63 µM | [4] 12.9 µM | [5] 26.1 µM | [6] 3.62 µM | [7] 32.4 µM

Cc1cccc2ccccc12
inactive: [8] | [1] | MYC, MYC (gene 4609) | [2] | [3] | [9] | [4] | [5] | [6] | [7]

c1ccc(C[n+]2cccc3ccccc32)cc1
inactive: [1] | [2] | [3] | [9] | [4] | [5]
active: [8] 22.5 µM | MYC, MYC (gene 4609) 34.6 µM | [6] 25 µM | [7] 31 µM

O=C(OCCCCCCOC(=O)c1ccccc1)c1ccccc1
inactive: [8] | [1] | MYC, MYC (gene 4609) | [2] | [3] | [9] | [4] | [5] | [6] | [7]

CCCCOC(=O)CC(CC(=O)OCCCC)(OC(C)=O)C(=O)OCCCC
inactive: [8] | [1] | MYC, MYC (gene 4609) | [2] | [3] | [9] | [4] | [5] | [6] | [7]

O=CCCCC=O
inactive: [8] | [1] | MYC, MYC (gene 4609) | [2] | [3] | [9] | [4] | [5] | [6] | [7]

CC1=CC(=O)/C(=C(/C)O)C(=O)O1
inactive: [8] | [1] | MYC, MYC (gene 4609) | [2] | [3] | [4] | [5] | [6] | [7]

CC1(C)NC(=O)N(c2ccc([N+](=O)[O-])c(C(F)(F)F)c2)C1=O
active: [8] 80.9 µM | MYC, MYC (gene 4609) 81.8 µM | [3] 15.7 µM | [6] 74.3 µM | [7] 80.1 µM
inactive: [1] | [2] | [4] | [5]

CN1C(=O)N(c2ccccc2Br)Cc2cnc(Nc3ccc4c(c3)OCC(CO)O4)nc21 (centres undefined)
inactive: [1] | MYC, MYC (gene 4609) | [2] | [3] | [4] | [5]
active: [8] 63.2 µM | [9] 19.5 µM | [6] 35.2 µM | [7] 50 µM

CCCCCCCCCCCC[N+](C)(C)C
active: [8] 75 µM | [1] 82.4 µM | MYC, MYC (gene 4609) 75.8 µM | [2] 76.4 µM | [3] 33.8 µM | [6] 91 µM | [7] 75.6 µM
inactive: [9] | [4] | [5]

Cc1cc2c(cc1C(F)(F)F)N(C(=O)Nc1ccc(Oc3cccnc3C)nc1)CC2
active: [8] 46 µM | [1] 26.8 µM | [6] 30.1 µM
inactive: MYC, MYC (gene 4609) | [2] | [3] | [9] | [4] | [5] | [7]

CCCCOC(=O)c1ccc(O)cc1
inactive: [8] | [1] | MYC, MYC (gene 4609) | [2] | [3] | [4] | [5] | [6] | [7]

c1ccc2ccccc2c1
inactive: [8] | [1] | MYC, MYC (gene 4609) | [2] | [3] | [9] | [4] | [5] | [6] | [7]

CC(C)(C)c1cc(/C=C2\SC(N)=NC2=O)cc(C(C)(C)C)c1O
active: [8] 94.3 µM | [1] 49.9 µM | MYC, MYC (gene 4609) 28.9 µM | [2] 3.52 µM | [9] 93.6 µM | [4] 96.5 µM | [5] 18.4 µM | [6] 25.3 µM | [7] 12.4 µM
inactive: [3]

Cc1c2ccccc2c(C)c2c1ccc1ccccc12
active: [8] 66 µM | [1] 79.5 µM | MYC, MYC (gene 4609) 63.7 µM | [2] 11.8 µM | [3] 28.5 µM | [6] 41.2 µM | [7] 56.6 µM
inactive: [9] | [4]
